These results are taken from PMC11006913.

Sequence of HOXD13 (Homo sapiens, UniProt P35453 263-343, T313A) (P35453 263-343 T313A): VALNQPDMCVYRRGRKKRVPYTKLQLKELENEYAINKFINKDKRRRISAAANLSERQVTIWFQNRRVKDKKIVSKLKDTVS

For one assay, the target named is HOXD13 (Homo sapiens, UniProt P35453 263-343, T313R). Nature of the assay: PBM; 200 nM protein, PBS. Particulars: dsDNA, one strand shown.
Sequence of HOXD13 (Homo sapiens, UniProt P35453 263-343, T313R) (P35453 263-343 T313R): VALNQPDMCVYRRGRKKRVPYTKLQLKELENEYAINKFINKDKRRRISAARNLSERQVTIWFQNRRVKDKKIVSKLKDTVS
For the sequence CAGGCGAC, the binding signal was 9.59 upbm affinity estimate (log intensity, higher = more binding, comparable within an allelic series). On the same count and under the same terms, with TCTATAAA the figure was 11 upbm affinity estimate (log intensity, higher = more binding, comparable within an allelic series).

For ATTTTATA, the binding signal is 10.9 upbm affinity estimate (log intensity, higher = more binding, comparable within an allelic series).

For AAGGCGAG, the binding signal is 9.65 upbm affinity estimate (log intensity, higher = more binding, comparable within an allelic series). The same measure, in the same setting: with CAGCGGGG the figure was 9.37 upbm affinity estimate (log intensity, higher = more binding, comparable within an allelic series); with ATATAAAT, 10.8 upbm affinity estimate (log intensity, higher = more binding, comparable within an allelic series); with TAATATAA, 10.8 upbm affinity estimate (log intensity, higher = more binding, comparable within an allelic series).

Regarding CCGCCCGG, the binding signal was 9.44 upbm affinity estimate (log intensity, higher = more binding, comparable within an allelic series). As to ATTTACAA, the binding signal is 10.7 upbm affinity estimate (log intensity, higher = more binding, comparable within an allelic series). On the same count and under the same terms, the value for GTTATTAA was 10.7 upbm affinity estimate (log intensity, higher = more binding, comparable within an allelic series).

The target of another assay is T1, SIX6 (Homo sapiens, UniProt O95475 114-200, T165A).
T1 sequence: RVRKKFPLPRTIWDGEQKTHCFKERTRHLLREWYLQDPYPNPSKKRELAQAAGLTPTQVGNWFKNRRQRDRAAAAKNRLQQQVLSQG
Briefly: PBM; 200 nM protein, PBS. Particulars: dsDNA, one strand shown.
As for GAGTGTCA, the binding signal is 10.3 upbm affinity estimate (log intensity, higher = more binding, comparable within an allelic series). On the same count and under the same terms, with ATTGACAC the figure was 10.5 upbm affinity estimate (log intensity, higher = more binding, comparable within an allelic series); with GGTGTAGA, 10.3 upbm affinity estimate (log intensity, higher = more binding, comparable within an allelic series); with AAGGTGTA, 10.1 upbm affinity estimate (log intensity, higher = more binding, comparable within an allelic series). On the same count and under the same terms, with CGACACCG the figure was 10.2 upbm affinity estimate (log intensity, higher = more binding, comparable within an allelic series).

In the case of GTGTCACA, the binding signal is 10.7 upbm affinity estimate (log intensity, higher = more binding, comparable within an allelic series). On the same count and under the same terms, with AGTGTCAA the figure was 10.3 upbm affinity estimate (log intensity, higher = more binding, comparable within an allelic series). On the same count and under the same terms, with GGTGTAAA the figure was 10.4 upbm affinity estimate (log intensity, higher = more binding, comparable within an allelic series). On the same count and under the same terms, the value for AGTGTCAC was 10.4 upbm affinity estimate (log intensity, higher = more binding, comparable within an allelic series).

For the sequence GACACCAA, the binding signal was 10.5 upbm affinity estimate (log intensity, higher = more binding, comparable within an allelic series). On the same count and under the same terms, with GGGTGTAA the figure was 10.4 upbm affinity estimate (log intensity, higher = more binding, comparable within an allelic series); with ACTGACAC, 10.4 upbm affinity estimate (log intensity, higher = more binding, comparable within an allelic series).

Turning to TAGTGTCA, the binding signal was 10.4 upbm affinity estimate (log intensity, higher = more binding, comparable within an allelic series). On the same count and under the same terms, with CGGGTGTC the figure was 10.4 upbm affinity estimate (log intensity, higher = more binding, comparable within an allelic series); with GTGTCAAA, 10.3 upbm affinity estimate (log intensity, higher = more binding, comparable within an allelic series); with GGTGTCGA, 10.5 upbm affinity estimate (log intensity, higher = more binding, comparable within an allelic series). Still for that read-out and setting: with GACACCGA the figure was 10.4 upbm affinity estimate (log intensity, higher = more binding, comparable within an allelic series); with GTGTCATA, 10.8 upbm affinity estimate (log intensity, higher = more binding, comparable within an allelic series); with AAGGTGTC, 10.5 upbm affinity estimate (log intensity, higher = more binding, comparable within an allelic series). Take CTTGACAC: the binding signal was 10.3 upbm affinity estimate (log intensity, higher = more binding, comparable within an allelic series). Still for that read-out and setting: with AGGGTGTC the figure was 10.5 upbm affinity estimate (log intensity, higher = more binding, comparable within an allelic series).

The target in a further assay is T2, NKX2-6 (Homo sapiens, UniProt A6NCS4 118-204).
T2 sequence: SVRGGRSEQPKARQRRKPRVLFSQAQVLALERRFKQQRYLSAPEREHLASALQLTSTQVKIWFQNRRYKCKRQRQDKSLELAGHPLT
Nature of the assay: PBM; 200 nM protein, PBS. Particulars: dsDNA, one strand shown.
With CAATTCAA, the binding signal is 11.8 upbm affinity estimate (log intensity, higher = more binding, comparable within an allelic series). The same measure, in the same setting: the value for ACTTGTTC was 11.7 upbm affinity estimate (log intensity, higher = more binding, comparable within an allelic series); that for GATTATGA was 11.2 upbm affinity estimate (log intensity, higher = more binding, comparable within an allelic series). In the case of CTAAGTTA, the binding signal was 11.2 upbm affinity estimate (log intensity, higher = more binding, comparable within an allelic series).

For AGTGCTAA, the binding signal is 12 upbm affinity estimate (log intensity, higher = more binding, comparable within an allelic series).

Take AATTACGC: the binding signal is 11.3 upbm affinity estimate (log intensity, higher = more binding, comparable within an allelic series). In the case of AACACTCC, the binding signal was 11.3 upbm affinity estimate (log intensity, higher = more binding, comparable within an allelic series). Still for that read-out and setting: the value for CGTAATAA was 11 upbm affinity estimate (log intensity, higher = more binding, comparable within an allelic series); that for GTACTAGA was 12.1 upbm affinity estimate (log intensity, higher = more binding, comparable within an allelic series).

In another assay the target is HOXD13 (Homo sapiens, UniProt P35453 263-343). Nature of the assay: PBM; 200 nM protein, PBS. Particulars: dsDNA, one strand shown.
Sequence of HOXD13 (Homo sapiens, UniProt P35453 263-343) (P35453 263-343): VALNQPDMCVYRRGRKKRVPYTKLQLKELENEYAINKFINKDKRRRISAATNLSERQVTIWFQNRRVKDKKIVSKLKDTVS
On to CAGGCGAC, for which the binding signal was 9.52 upbm affinity estimate (log intensity, higher = more binding, comparable within an allelic series).

Turning to TCTATAAA, the binding signal was 12.2 upbm affinity estimate (log intensity, higher = more binding, comparable within an allelic series).

As to ATTTTATA, the binding signal is 11.8 upbm affinity estimate (log intensity, higher = more binding, comparable within an allelic series). Same read-out and setting: with AAGGCGAG the figure was 9.72 upbm affinity estimate (log intensity, higher = more binding, comparable within an allelic series).

Take CAGCGGGG: the binding signal is 9.58 upbm affinity estimate (log intensity, higher = more binding, comparable within an allelic series).

Consider CCGCCCGG, for which the binding signal was 9.37 upbm affinity estimate (log intensity, higher = more binding, comparable within an allelic series). The same measure, in the same setting: the value for ATTTACAA was 11.8 upbm affinity estimate (log intensity, higher = more binding, comparable within an allelic series).

The next assay has as its target HOXD13 (Homo sapiens, UniProt P35453 263-343, T313A). Briefly: PBM; 200 nM protein, PBS. Particulars: dsDNA, one strand shown.
CAGGCGAC: the binding signal was 9.66 upbm affinity estimate (log intensity, higher = more binding, comparable within an allelic series). The same measure, in the same setting: the value for TCTATAAA was 11.9 upbm affinity estimate (log intensity, higher = more binding, comparable within an allelic series); that for ATTTTATA was 11.9 upbm affinity estimate (log intensity, higher = more binding, comparable within an allelic series); that for AAGGCGAG was 9.78 upbm affinity estimate (log intensity, higher = more binding, comparable within an allelic series).

On to CAGCGGGG, for which the binding signal is 9.58 upbm affinity estimate (log intensity, higher = more binding, comparable within an allelic series).

With ATATAAAT, the binding signal was 11.6 upbm affinity estimate (log intensity, higher = more binding, comparable within an allelic series). Same read-out and setting: with TAATATAA the figure was 11.6 upbm affinity estimate (log intensity, higher = more binding, comparable within an allelic series); with CCGCCCGG, 9.62 upbm affinity estimate (log intensity, higher = more binding, comparable within an allelic series). Regarding ATTTACAA, the binding signal is 11.6 upbm affinity estimate (log intensity, higher = more binding, comparable within an allelic series).

The target of another assay is HOXC9 (Homo sapiens, UniProt P31274 178-260, R222W). Briefly: PBM; 200 nM protein, PBS. Particulars: dsDNA, one strand shown.
Sequence of HOXC9 (P31274 178-260 R222W): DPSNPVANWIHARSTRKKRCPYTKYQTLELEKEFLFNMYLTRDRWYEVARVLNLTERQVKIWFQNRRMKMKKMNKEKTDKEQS
TCTATAAA: the binding signal was 11 upbm affinity estimate (log intensity, higher = more binding, comparable within an allelic series). As to ATTTTATA, the binding signal was 11.1 upbm affinity estimate (log intensity, higher = more binding, comparable within an allelic series). Same read-out and setting: the value for ATATAAAT was 11 upbm affinity estimate (log intensity, higher = more binding, comparable within an allelic series); that for TAATATAA was 11 upbm affinity estimate (log intensity, higher = more binding, comparable within an allelic series).
